Of roughly 7,900 targets only a part is listed; those with a hit were picked by preference. About 0.6% of all pairs of compound and target were hits. Unmarked numbers belong to inactive results.

Sequence of UniProt P52655 (P52655 whole entry, looked up): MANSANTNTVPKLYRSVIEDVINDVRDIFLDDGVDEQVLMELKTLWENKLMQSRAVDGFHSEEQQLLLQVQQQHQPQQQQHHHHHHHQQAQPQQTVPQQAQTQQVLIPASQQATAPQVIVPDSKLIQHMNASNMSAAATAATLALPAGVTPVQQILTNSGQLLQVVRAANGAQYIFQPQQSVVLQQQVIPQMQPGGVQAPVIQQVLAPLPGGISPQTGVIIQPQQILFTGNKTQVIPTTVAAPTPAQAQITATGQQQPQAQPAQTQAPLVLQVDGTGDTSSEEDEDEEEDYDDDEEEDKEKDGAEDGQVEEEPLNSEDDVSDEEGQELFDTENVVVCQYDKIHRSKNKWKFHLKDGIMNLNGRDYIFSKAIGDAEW
Sequence of UniProt O00458 (O00458 whole entry, looked up): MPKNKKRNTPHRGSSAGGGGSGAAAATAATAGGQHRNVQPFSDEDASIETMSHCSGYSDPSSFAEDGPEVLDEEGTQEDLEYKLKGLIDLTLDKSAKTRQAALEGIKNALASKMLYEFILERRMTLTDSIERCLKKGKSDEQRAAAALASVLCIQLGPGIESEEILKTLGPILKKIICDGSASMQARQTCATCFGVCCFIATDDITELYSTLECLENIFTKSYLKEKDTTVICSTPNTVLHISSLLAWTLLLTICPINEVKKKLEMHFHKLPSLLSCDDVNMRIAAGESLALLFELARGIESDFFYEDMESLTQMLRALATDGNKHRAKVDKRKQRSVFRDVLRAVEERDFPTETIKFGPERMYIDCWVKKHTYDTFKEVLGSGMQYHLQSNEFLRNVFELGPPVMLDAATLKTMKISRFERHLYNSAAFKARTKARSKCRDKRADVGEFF
Sequence of UniProt O15228 (O15228 whole entry, looked up): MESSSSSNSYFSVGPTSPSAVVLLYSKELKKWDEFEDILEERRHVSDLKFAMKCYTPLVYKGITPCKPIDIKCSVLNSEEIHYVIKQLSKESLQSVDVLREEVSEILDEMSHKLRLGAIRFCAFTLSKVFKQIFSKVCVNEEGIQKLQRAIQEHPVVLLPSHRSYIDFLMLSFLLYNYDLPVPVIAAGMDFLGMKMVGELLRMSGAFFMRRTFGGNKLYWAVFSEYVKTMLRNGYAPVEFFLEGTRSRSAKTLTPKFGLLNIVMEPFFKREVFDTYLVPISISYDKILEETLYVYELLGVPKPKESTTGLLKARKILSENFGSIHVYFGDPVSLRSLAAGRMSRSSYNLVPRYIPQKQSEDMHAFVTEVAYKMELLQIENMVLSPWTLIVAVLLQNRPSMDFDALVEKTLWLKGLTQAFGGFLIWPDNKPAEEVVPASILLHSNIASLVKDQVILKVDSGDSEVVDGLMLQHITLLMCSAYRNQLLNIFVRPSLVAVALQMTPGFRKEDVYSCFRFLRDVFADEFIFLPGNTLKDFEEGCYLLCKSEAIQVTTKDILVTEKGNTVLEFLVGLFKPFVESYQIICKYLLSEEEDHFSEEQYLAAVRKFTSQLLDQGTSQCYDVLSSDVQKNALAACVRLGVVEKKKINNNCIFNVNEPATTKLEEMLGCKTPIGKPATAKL
Sequence of UniProt P15104 (P15104 whole entry, looked up): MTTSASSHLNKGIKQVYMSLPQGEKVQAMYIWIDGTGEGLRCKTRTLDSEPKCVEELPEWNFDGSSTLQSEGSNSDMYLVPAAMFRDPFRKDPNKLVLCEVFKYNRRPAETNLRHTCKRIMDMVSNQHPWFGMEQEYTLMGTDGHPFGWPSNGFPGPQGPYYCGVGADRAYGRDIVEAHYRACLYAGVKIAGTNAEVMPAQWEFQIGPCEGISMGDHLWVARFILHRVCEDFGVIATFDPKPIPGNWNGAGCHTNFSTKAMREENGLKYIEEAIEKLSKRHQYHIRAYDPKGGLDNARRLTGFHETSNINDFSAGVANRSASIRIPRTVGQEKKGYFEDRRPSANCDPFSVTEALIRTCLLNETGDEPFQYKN
Sequence of UniProt Q9UK99 (Q9UK99 whole entry, looked up): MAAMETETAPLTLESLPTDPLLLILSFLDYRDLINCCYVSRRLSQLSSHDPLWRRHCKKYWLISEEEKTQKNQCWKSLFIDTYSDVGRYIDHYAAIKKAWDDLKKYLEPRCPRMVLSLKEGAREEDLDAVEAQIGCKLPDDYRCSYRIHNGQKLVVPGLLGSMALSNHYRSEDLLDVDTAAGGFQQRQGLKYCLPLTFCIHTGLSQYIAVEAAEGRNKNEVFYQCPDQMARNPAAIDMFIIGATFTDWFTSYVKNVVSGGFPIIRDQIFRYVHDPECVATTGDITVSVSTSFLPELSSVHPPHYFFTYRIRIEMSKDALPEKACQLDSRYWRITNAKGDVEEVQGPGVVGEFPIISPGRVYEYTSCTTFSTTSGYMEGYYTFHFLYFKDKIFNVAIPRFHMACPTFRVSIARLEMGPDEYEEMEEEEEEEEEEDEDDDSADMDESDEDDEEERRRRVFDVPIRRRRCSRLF
Sequence of UniProt Q1KMD3 (Q1KMD3 whole entry, looked up): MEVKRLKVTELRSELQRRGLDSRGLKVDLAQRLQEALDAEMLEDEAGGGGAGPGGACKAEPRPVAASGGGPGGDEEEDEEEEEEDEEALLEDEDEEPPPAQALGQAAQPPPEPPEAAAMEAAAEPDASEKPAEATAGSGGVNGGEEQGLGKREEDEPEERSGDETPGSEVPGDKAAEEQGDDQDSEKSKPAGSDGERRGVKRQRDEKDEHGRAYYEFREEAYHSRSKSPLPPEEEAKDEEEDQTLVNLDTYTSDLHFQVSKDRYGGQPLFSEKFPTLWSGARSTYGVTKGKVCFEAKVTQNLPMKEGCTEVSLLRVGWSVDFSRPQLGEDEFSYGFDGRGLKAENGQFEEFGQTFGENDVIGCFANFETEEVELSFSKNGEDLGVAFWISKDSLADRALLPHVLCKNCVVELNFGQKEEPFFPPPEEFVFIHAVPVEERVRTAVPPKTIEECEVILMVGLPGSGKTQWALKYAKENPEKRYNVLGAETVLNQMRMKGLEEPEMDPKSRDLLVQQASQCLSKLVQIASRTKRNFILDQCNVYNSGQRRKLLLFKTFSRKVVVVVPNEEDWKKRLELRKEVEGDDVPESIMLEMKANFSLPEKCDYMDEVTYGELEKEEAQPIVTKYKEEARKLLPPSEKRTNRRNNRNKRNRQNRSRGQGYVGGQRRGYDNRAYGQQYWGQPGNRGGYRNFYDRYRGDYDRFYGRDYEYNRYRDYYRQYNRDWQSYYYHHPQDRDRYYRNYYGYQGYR
Sequence of UniProt P06280 (P06280 whole entry, looked up): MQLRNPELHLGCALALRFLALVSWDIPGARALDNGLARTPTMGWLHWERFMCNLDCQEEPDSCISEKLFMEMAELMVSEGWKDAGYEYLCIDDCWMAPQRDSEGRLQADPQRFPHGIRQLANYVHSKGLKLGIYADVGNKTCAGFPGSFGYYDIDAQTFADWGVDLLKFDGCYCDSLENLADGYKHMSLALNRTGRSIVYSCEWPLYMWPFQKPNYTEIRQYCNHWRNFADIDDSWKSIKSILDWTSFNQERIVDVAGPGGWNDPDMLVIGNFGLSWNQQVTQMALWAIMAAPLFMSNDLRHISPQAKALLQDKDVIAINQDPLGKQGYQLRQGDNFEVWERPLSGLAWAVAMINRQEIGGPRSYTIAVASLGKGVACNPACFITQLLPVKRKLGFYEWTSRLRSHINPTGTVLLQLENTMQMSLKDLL
Sequence of UniProt O43824 (O43824 whole entry, looked up): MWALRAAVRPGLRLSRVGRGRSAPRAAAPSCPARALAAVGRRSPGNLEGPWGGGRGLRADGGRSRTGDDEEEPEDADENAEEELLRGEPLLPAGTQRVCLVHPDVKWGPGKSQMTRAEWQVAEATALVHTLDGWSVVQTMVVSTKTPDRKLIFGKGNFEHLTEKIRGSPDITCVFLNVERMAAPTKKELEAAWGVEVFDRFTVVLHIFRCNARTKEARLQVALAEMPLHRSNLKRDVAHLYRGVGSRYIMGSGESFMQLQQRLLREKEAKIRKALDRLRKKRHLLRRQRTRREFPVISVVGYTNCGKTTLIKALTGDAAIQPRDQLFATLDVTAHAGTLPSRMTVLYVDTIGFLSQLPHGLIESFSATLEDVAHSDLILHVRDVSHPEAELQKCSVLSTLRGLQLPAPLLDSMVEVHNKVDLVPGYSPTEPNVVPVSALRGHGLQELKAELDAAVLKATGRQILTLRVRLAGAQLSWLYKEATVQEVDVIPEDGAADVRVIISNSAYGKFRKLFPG
Sequence of UniProt P22570 (P22570 whole entry, looked up): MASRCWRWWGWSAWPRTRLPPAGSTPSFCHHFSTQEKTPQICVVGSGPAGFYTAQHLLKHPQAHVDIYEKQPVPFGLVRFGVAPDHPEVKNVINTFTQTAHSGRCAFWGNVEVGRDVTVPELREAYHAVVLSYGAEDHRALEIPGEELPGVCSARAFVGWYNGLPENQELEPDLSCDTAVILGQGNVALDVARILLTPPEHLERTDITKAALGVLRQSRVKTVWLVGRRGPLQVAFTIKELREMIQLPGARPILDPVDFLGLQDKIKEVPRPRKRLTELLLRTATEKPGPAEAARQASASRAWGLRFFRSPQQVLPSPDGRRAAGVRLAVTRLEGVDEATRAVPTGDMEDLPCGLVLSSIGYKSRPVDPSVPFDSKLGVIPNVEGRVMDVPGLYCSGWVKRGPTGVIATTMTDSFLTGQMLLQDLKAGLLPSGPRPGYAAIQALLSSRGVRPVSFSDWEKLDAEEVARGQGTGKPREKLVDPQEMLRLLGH
Sequence of UniProt P09211 (P09211 whole entry, looked up): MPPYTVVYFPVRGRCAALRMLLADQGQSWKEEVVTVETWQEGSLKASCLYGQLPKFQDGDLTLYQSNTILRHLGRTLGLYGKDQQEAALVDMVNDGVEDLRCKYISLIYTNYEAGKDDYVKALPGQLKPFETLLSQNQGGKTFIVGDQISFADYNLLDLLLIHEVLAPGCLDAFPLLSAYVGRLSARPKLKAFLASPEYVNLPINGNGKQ
Sequence of UniProt Q13907 (Q13907 whole entry, looked up): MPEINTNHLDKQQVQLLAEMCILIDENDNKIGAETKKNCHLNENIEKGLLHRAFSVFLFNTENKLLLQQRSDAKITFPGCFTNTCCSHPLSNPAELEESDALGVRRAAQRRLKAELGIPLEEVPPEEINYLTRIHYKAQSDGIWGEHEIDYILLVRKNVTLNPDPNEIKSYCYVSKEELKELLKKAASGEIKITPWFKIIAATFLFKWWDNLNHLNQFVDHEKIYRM

Compound in this experiment: CC1=C2C(=CC=C1)N=C(N(C2=O)C3=CC=CC=C3C)CN4C=NC5=C(N=CN=C54)N
Kind of experiment: log2 fold change, soluble protein after heating vs DMSO (PISA); higher = thermal stabilisation; K562 cells, 10 uM, 30 min; active = over 0.2 and 3.5 SD of the protein, either way, in both replicates (recomputed). In short, it runs like this: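 K562 cells (2×10^6 cells/mL) were treated with 10 μM compound for 30 min, and aliquots were heated for 3 min over 48°C-58°C. Pooled aliquots were extracted in PBS with 0.5% NP-40 at 4°C, and the supernatant after 21,000xg for 90 min was measured by TMTpro 16plex LC-MS/MS with channel sums equalised. Reported thermal stability, relative to control samples and from duplicates, is a log2 fold change.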
With HNRNPUL2 (UniProt Q1KMD3), the log2 fold change is -0.041.

As for FOXK1 (UniProt P85037), the log2 fold change was 0.253. Turning to GTF2A1 (UniProt P52655), the log2 fold change was -0.01. With HSD17B12 (UniProt Q53GQ0) the figure was 0.066. For the target IDI1 isoform 2 (UniProt Q13907), the log2 fold change is 0.037. Turning to HEXA (UniProt P06865), the log2 fold change was 0.052.

Turning to GCC2 (UniProt Q8IWJ2), the log2 fold change is 0.004. For the target FDXR isoform 7 (UniProt P22570), the log2 fold change is 0.038. On to IFT80 isoform 3 (UniProt Q9P2H3), for which the log2 fold change was 0.083. As for HIST2H2BF isoform 2 (UniProt Q5QNW6), the log2 fold change is -0.29.

IFITM3 (UniProt Q01628): the log2 fold change was -0.06. Consider GLUL (UniProt P15104), for which the log2 fold change is 0.

As for HIP1 (UniProt O00291), the log2 fold change is 0.106. Consider GLS (UniProt O94925), for which the log2 fold change is 0.138. Under HIC2 (UniProt Q96JB3) stands -0.048. In the case of GNPAT (UniProt O15228), the log2 fold change was 0.07. GTF2H3 (UniProt Q13889): the log2 fold change is 0.099. With FKBP3 (UniProt Q00688) the figure was 0.01; with GLA (UniProt P06280), -0.01. In the case of HNRNPH1 (UniProt P31943), the log2 fold change was 0.045. For the target HNRNPUL1 (UniProt Q9BUJ2), the log2 fold change was 0.024. For the target GMEB1 (UniProt Q9Y692), the log2 fold change is -0.007. With GALK1 isoform 2 (UniProt P51570), the log2 fold change was -0.065.

As for GNS (UniProt P15586), the log2 fold change was 0.013. GTF3C4 (UniProt Q9UKN8): the log2 fold change was 0.143. In the case of FECH isoform 2 (UniProt P22830), the log2 fold change is 0.023. Take GLUD1 (UniProt P00367): the log2 fold change was -0.004. As for GALNT4 (UniProt Q8N4A0), the log2 fold change was 0.109.

Regarding GNL1 (UniProt P36915), the log2 fold change is 0.099.

Turning to FBXO3 (UniProt Q9UK99), the log2 fold change is 0.033.

For IFRD1 (UniProt O00458), the log2 fold change was 0.049. Turning to GTPBP6 (UniProt O43824), the log2 fold change is 0.012. GPX4 (UniProt P36969): the log2 fold change is 0.017. Regarding GSTP1 (UniProt P09211), the log2 fold change is 0.005.

(Values after the supplement of paper PMC10849652.)
